In all, about 5,500 compounds went through this assay and about 2,000 (36%) were called active. Roughly 18% stayed inconclusive and do not appear here. No stated cut-off is given here; in the data, active means normalized growth mostly below about 0.91 (no sharp cut-off); inconclusive means no clear call, values can overlap the other calls; inactive means mostly above about 0.92. The list shows a part of the results.
Experiment: chemical genetic growth profiling, strain panel (AID 1159580);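 further: tested at 20 µM; growth read once vehicle control cultures reached saturation at 30 °C; 1 = growth at the plate median or of vehicle wells; lower values mean less growth of the strain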
Conditions: growth OD

Measured: normalized growth

COc1cc(C(=O)NCc2ccc(OCCN(C)C)cc2)cc(OC)c1OC
inactive: S. cerevisiae deletion strains, locus YJL187C, strain SWE1, active compounds read low 0.99 | S. cerevisiae deletion strains, locus YJR043C, strain POL32, active compounds read low 0.984 | S. cerevisiae deletion strains, locus YJR066W, strain TOR1, active compounds read low 0.929 | S. cerevisiae deletion strains, locus YKL009W, strain mrt4, active compounds read low 1.01 | S. cerevisiae deletion strains, locus YKL068W, active compounds read low 0.978 | S. cerevisiae deletion strains, locus YKL085W, strain MDH1 (second series), active compounds read low 0.975 | S. cerevisiae deletion strains, locus YKL085W, strain MDH1, active compounds read low 0.975 | S. cerevisiae deletion strains, locus YKL160W, strain elf1, active compounds read low 0.947 | S. cerevisiae deletion strains, locus YKL190W, strain CNB1, active compounds read low 0.986 | S. cerevisiae deletion strains, locus YKR001C, strain vps1, active compounds read low 0.983 | S. cerevisiae deletion strains, locus YKR026C, strain gcn3, active compounds read low 0.989 | S. cerevisiae deletion strains, locus YKR091W, strain srl3, active compounds read low 0.993 | S. cerevisiae deletion strains, locus YLL001W, strain dnm1, active compounds read low 1 | S. cerevisiae deletion strains, locus YLL026W, active compounds read low 1 | S. cerevisiae deletion strains, locus YLL041C, strain sdh2, active compounds read low 1 | S. cerevisiae deletion strains, locus YLR027C, strain aat2, active compounds read low 0.996 | S. cerevisiae deletion strains, locus YLR039C, strain RIC1, active compounds read low 0.954 | S. cerevisiae deletion strains, locus YLR058C, strain SHM2, active compounds read low 0.97 | S. cerevisiae deletion strains, locus YLR102C, strain apc9, active compounds read low 0.984 | S. cerevisiae deletion strains, locus YLR113W, strain HOG1, active compounds read low 0.986 | S. cerevisiae deletion strains, locus YLR221C, strain rsa3, active compounds read low 1.01 | S. cerevisiae deletion strains, locus YLR258W, strain gsy2, active compounds read low 0.999 | S. cerevisiae deletion strains, locus YLR262C, strain YPT6 (second series), active compounds read low 1.02 | S. cerevisiae deletion strains, locus YLR262C, strain YPT6, active compounds read low 0.965 | S. cerevisiae deletion strains, locus YLR268W, strain sec22, active compounds read low 0.971 | S. cerevisiae deletion strains, locus YLR320W, strain mms22, active compounds read low 0.978 | S. cerevisiae deletion strains, locus YLR330W, strain CHS5, active compounds read low 0.999 | S. cerevisiae deletion strains, locus YLR342W, strain FKS1 (second series), active compounds read low 1.07 | S. cerevisiae deletion strains, locus YLR342W, strain FKS1, active compounds read low 0.991 | S. cerevisiae deletion strains, locus YLR357W, strain rsc2, active compounds read low 0.959 | S. cerevisiae deletion strains, locus YLR370C, strain arc18, active compounds read low 0.99 | S. cerevisiae deletion strains, locus YLR371W, strain rom2, active compounds read low 0.984 | S. cerevisiae deletion strains, locus YLR384C, strain iki3, active compounds read low 1 | S. cerevisiae deletion strains, locus YLR418C, strain cdc73, active compounds read low 1.01 | S. cerevisiae deletion strains, locus YML016C, strain PPZ1, active compounds read low 0.991 | S. cerevisiae deletion strains, locus YML032C, strain rad52, active compounds read low 0.987 | S. cerevisiae deletion strains, locus YML120C, strain ndi1, active compounds read low 1.01 | S. cerevisiae deletion strains, locus YML124C, strain tub3, active compounds read low 0.982 | S. cerevisiae deletion strains, locus YMR058W, strain fet3, active compounds read low 1.02 | S. cerevisiae deletion strains, locus YMR078C, strain ctf18, active compounds read low 0.984 | S. cerevisiae deletion strains, locus YMR125W, strain sto1, active compounds read low 0.961 | S. cerevisiae deletion strains, locus YMR129W, active compounds read low 1.01 | S. cerevisiae deletion strains, locus YMR205C, strain PFK2, active compounds read low 0.992 | S. cerevisiae deletion strains, locus YMR223W, strain ubp8, active compounds read low 1.03 | S. cerevisiae deletion strains, locus YMR231W, strain pep5, active compounds read low 1 | S. cerevisiae deletion strains, locus YMR307W, strain GAS1, active compounds read low 1.05 | S. cerevisiae deletion strains, locus YNL067W, strain RPL9B, active compounds read low 0.972 | S. cerevisiae deletion strains, locus YNL071W, strain lat1, active compounds read low 0.991 | S. cerevisiae deletion strains, locus YNL183C, strain NPR1, active compounds read low 0.937 | S. cerevisiae deletion strains, locus YNL209W, strain ssb2, active compounds read low 0.988 | S. cerevisiae deletion strains, locus YNL233W, strain BNI4, active compounds read low 0.994 | S. cerevisiae deletion strains, locus YNL248C, strain rpa49, active compounds read low 0.95 | S. cerevisiae deletion strains, locus YNL250W, strain rad50, active compounds read low 0.977 | S. cerevisiae deletion strains, locus YNL271C, strain bni1, active compounds read low 0.976 | S. cerevisiae deletion strains, locus YNL298W, strain CLA4, active compounds read low 0.997 | S. cerevisiae deletion strains, locus YNL307C, strain MCK1, active compounds read low 0.98 | S. cerevisiae deletion strains, locus YNL322C, strain KRE1 (second series), active compounds read low 0.983 | S. cerevisiae deletion strains, locus YNL322C, strain KRE1, active compounds read low 0.984 | S. cerevisiae deletion strains, locus YNR049C, strain mso1, active compounds read low 1 | S. cerevisiae deletion strains, locus YNR052C, strain pop2, active compounds read low 0.988 | S. cerevisiae deletion strains, locus YOL012C, strain htz1 1.41 | S. cerevisiae deletion strains, locus YOL147C, strain pex11, active compounds read low 0.991 | S. cerevisiae deletion strains, locus YOR001W, strain rrp6, active compounds read low 1.01 | S. cerevisiae deletion strains, locus YOR061W, strain CKA2, active compounds read low 0.962 | S. cerevisiae deletion strains, locus YOR069W, strain VPS5, active compounds read low 0.997 | S. cerevisiae deletion strains, locus YOR070C, strain gyp1, active compounds read low 0.997 | S. cerevisiae deletion strains, locus YOR080W, strain dia2, active compounds read low 0.997 | S. cerevisiae deletion strains, locus YOR083W, strain WHI5, active compounds read low 0.927 | S. cerevisiae deletion strains, locus YOR106W, strain vam3, active compounds read low 0.98 | S. cerevisiae deletion strains, locus YOR136W, strain idh2, active compounds read low 0.98 | S. cerevisiae deletion strains, locus YOR144C, strain elg1, active compounds read low 0.993 | S. cerevisiae deletion strains, locus YOR184W, strain ser1, active compounds read low 0.985 | S. cerevisiae deletion strains, locus YOR231W, strain MKK1, active compounds read low 0.984 | S. cerevisiae deletion strains, locus YOR265W, strain rbl2, active compounds read low 1 | S. cerevisiae deletion strains, locus YOR270C, strain vph1, active compounds read low 0.973 | S. cerevisiae deletion strains, locus YOR290C, strain snf2, active compounds read low 0.972 | S. cerevisiae deletion strains, locus YOR316C, strain cot1, active compounds read low 0.977 | S. cerevisiae deletion strains, locus YPL051W, strain arl3, active compounds read low 0.982 | S. cerevisiae deletion strains, locus YPL055C, strain LGE1, active compounds read low 0.931 | S. cerevisiae deletion strains, locus YPL078C, strain atp4, active compounds read low 0.965 | S. cerevisiae deletion strains, locus YPL106C, strain sse1, active compounds read low 0.935 | S. cerevisiae deletion strains, locus YPL240C, strain hsp82, active compounds read low 0.995 | S. cerevisiae deletion strains, locus YPL256C, strain CLN2, active compounds read low 0.97 | S. cerevisiae deletion strains, locus YPR119W, strain clb2, active compounds read low 0.981 | S. cerevisiae deletion strains, locus YPR141C, strain kar3, active compounds read low 0.969 | S. cerevisiae deletion strains, locus YPR163C, strain tif3, active compounds read low 0.988 | S. cerevisiae deletion strains, locus YPR167C, strain met16, active compounds read low 0.994 | S. cerevisiae deletion strains, strain wtn01, active compounds read low 1 | S. cerevisiae strains, strain wild type, active compounds read low 0.979
